We go through 20 molecules from PubChem BioAssay (NCI).

The nature of assay [1]: NCI Yeast Anticancer Drug Screen. Data for the rad50 strain (AID 155).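 Also: 0% = growth of vehicle-only cultures of the same strain.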 The note with it: S. cerevisiae rad50 strain growth inhibition, hits give high values; at 50.0 µM unless noted. In short, it runs like this: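 DNA repair mutant yeast, compound exposure, growth read-out; inhibition is taken relative to vehicle.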
Assay [2] in a line: NCI Yeast Anticancer Drug Screen. Data for the mec2-1 strain (AID 157). As to conditions: S. cerevisiae mec2-1 strain, hits give high values; at 50.0 µM unless noted. In short, it runs like this: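 Vehicle-treated cultures served as reference for growth inhibition of compound-exposed mec2-1 yeast.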
The nature of assay [3]: NCI Yeast Anticancer Drug Screen. Data for the sgs1 mgt1 strain (AID 161).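 Also: 0% = growth of cultures given vehicle only.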 As to conditions: S. cerevisiae sgs1 mgt1 strain, hits give high values; at 50.0 µM unless noted. In short, it runs like this: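 Read-out: growth inhibition vs vehicle controls. Cells: mutant yeast strain deficient in DNA damage repair.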
Assay [4] in a line: NCI Yeast Anticancer Drug Screen. Data for the cln2 rad14 strain (AID 165).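 Also: 0% = growth equal to vehicle treated cultures.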 The note with it: S. cerevisiae cln2 rad14 strain, hits give high values; at 50.0 µM unless noted. The gist of the method:
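Each compound was tested on cln2 rad14 yeast. Inhibition of growth was calculated against vehicle-exposed controls.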

Assay [5] is described as follows: NCI Yeast Anticancer Drug Screen. Data for the bub3 strain (AID 167). The note with it: S. cerevisiae bub3 mutant strain, hits give high values; at 50.0 µM unless noted. The gist of the method: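 In this screen, a yeast mutant lacking normal mitotic checkpoint function is challenged with compound. Relative growth versus vehicle gives the inhibition value.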
Assay [6] in a line: NCI Yeast Anticancer Drug Screen. Data for the mlh1 rad18 strain (AID 175). As to conditions: S. cerevisiae mlh1 rad18 strain growth inhibition, hits give high values; at 50.0 µM unless noted. The gist of the method:
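Vehicle-treated cultures served as the reference for growth inhibition in a yeast strain carrying DNA damage repair alterations exposed to each compound.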

The panel holds about 79,000 compounds, 15% with a hit somewhere; the sample as a whole holds those more often. Values without a mark were called inactive. Calls of active or inactive are those of the source. Rule as the data show it: active = growth inhibition above about 70%; inactive = the rest.

As to `CN(C)c1ccc(C(=O)Cc2ccc3ccccc3n2)cc1`, the growth inhibition in assay [1] is 98.7% (active); in assay [2], 99.2% (active); in assay [3], 99.1% (active); in assay [4] it was 98.2% (active); in assay [5], 98.9% (active); in assay [6], 98.9% (active).
`CCOC(=O)CSC#N`: the growth inhibition in assay [1] was -2.05%; in assay [2], -0.85%; in assay [3], 1.35%; in assay [4], 7.4%; in assay [5], 21.2%; in assay [6] it was 2.9%.
Turning to `Cc1cc(C)c(-c2noc(-c3ccc(Cl)cc3)c2C2=NCCN2)c(C)c1`, the growth inhibition is 29.9% in assay [1]; 18.3% in assay [2]; 18.1% in assay [3]; 38.6% in assay [4]; 17.7% in assay [5]; 8.45% in assay [6].
On to `CCC[C@@H]1C(=O)N=C(N)N1C(=O)OCc1ccccc1`, for which the growth inhibition in assay [1] is 18.6%; in assay [2], 8.4%; in assay [3], 7.75%; in assay [4], 1.8%; in assay [5] it was -5.8%; in assay [6] it was 2.5%.
`COc1ccccc1C(O)C(C)C` (stereo not given): the growth inhibition in assay [1] is -17.6%; in assay [2], -11.3%; in assay [3], 3.9%; in assay [4], -15.8%; in assay [5], -5.25%; in assay [6], -24.1%.
`O=C(O)c1cccc(S(=O)(=O)c2ccc([N+](=O)[O-])cc2)c1`: the growth inhibition is -0.25% in assay [1]; 0.55% in assay [2]; 4.9% in assay [3]; -6.15% in assay [4]; -5.7% in assay [5]; 14.2% in assay [6].
`CC(C)N(C(=O)c1ccccc1O)C(C)C`: the growth inhibition is 2.95% in assay [1]; -7.65% in assay [2]; 6.55% in assay [3]; -7.7% in assay [4]; -4.4% in assay [5]; 2% in assay [6].
For the molecule `Cc1ccc(C(=O)CC(Sc2ccccc2N)c2c(Cl)cccc2Cl)c(C)c1` (stereo not given), the growth inhibition is -7.4% in assay [1]; -26.4% in assay [2]; 3.8% in assay [3]; -4.5% in assay [4]; -11.1% in assay [5]; -16.5% in assay [6].
As to `CC1(CO)COC(C)(C)OC1`, the growth inhibition in assay [1] is 16.1%; in assay [2], 5.85%; in assay [3], 7.1%; in assay [4], 29.2%; in assay [5], 2.75%; in assay [6] it was 13.6%.
Turning to `O=C(Oc1ccc(O)cc1)N(c1cccc2ccccc12)c1cccc2ccccc12`, the growth inhibition in assay [1] was 38%; in assay [2], 18.1%; in assay [3], 40.6%; in assay [4], 22.4%; in assay [5], 66%; in assay [6], 44.2%.
In the case of `Cc1ccc(NC(=O)CCS)cc1`, the growth inhibition in assay [1] is -1.75%; in assay [2], -25.9%; in assay [3], 9.5%; in assay [4], 2.1%; in assay [5] it was -13.2%; in assay [6], 15.9%.
Turning to `O=c1[nH]c(=O)n(C2OC(CO)C(O)C2Br)cc1Br` (stereo not given), the growth inhibition in assay [1] is -2.25%; in assay [2], -3.3%; in assay [3], -6.8%; in assay [4], -7.6%; in assay [5], 0.65%; in assay [6], 23.9%.
For the molecule `N#Cc1sc2c(c1OC(=O)c1cccs1)c(=O)n(-c1ccccc1)c(=S)n2-c1ccccc1`, the growth inhibition in assay [1] is 3.1%; in assay [2] it was 10.4%; in assay [3] it was 17.2%; in assay [4], -5.55%; in assay [5], 25.8%; in assay [6], 15.2%.
Take `COc1ccc(/C(=C(/c2ccc(OC)cc2)C2CC2)C2CC2)cc1`: the growth inhibition is -5.3% in assay [1]; 7.25% in assay [2]; 11% in assay [3]; -14.8% in assay [4]; 5.45% in assay [5]; 10.6% in assay [6].
Turning to `Nc1ncnc(N)c1NC(=O)c1ccc2ccccc2c1`, the growth inhibition was 8.95% in assay [1]; 35.1% in assay [2]; -1.55% in assay [3]; -1.85% in assay [4]; -20.4% in assay [5]; -21.4% in assay [6].
For the molecule `CC1C(c2ccccc2)OCCN1C(=S)Nc1ccccc1` (stereo not given), the growth inhibition was 34.9% in assay [1]; 34.2% in assay [2]; 45.6% in assay [3]; -16.6% in assay [4]; 35.2% in assay [5]; 25.4% in assay [6].
With `Oc1ccccc1-c1cc(-c2ccccc2)nc(NCCCNc2nc(-c3ccccc3)cc(-c3ccccc3O)n2)n1`, the growth inhibition is -11.2% in assay [1]; 8% in assay [2]; -5.3% in assay [3]; -14.8% in assay [4]; 35% in assay [5]; 14.2% in assay [6].
Take `CN1C(=O)CCC1c1nc2ccccc2[nH]1` (stereo not given): the growth inhibition in assay [1] is 0.15%; in assay [2] it was 9.95%; in assay [3], -3.05%; in assay [4], -17.9%; in assay [5], 6.45%; in assay [6] it was 20.4%.
Regarding `CN(C)Cc1cc(C(=O)/C=C/c2ccc(Cl)c(Cl)c2)cc(CN(C)C)c1O`, the growth inhibition in assay [1] was -1.95%; in assay [2] it was -14.4%; in assay [3], 6.3%; in assay [4], 31.9%; in assay [5] it was 2.15%; in assay [6], -3.3%.
Consider `Cc1ccc(N2CCC(O)C2)cc1` (stereo not given), for which the growth inhibition in assay [1] was -19.4%; in assay [2], -8.5%; in assay [3], -7.05%; in assay [4], 4.95%; in assay [5] it was -8.4%; in assay [6] it was -25.9%.
